# In PubChem BioAssay (Tox21):
# Unmarked numbers belong to inactive results. A call without a number means that no potency is given here. Calls of active or inactive are those of the source. Unless noted, calls come from the whole dose curve; as a rule, active = well fitted curve in the direction sought with a large enough effect in the repeat runs; inconclusive = weak or mixed curves; inactive = flat fitted curve, though single readings scatter.
# How the values were obtained:
# [1] = qHTS assay to test for compound auto fluorescence at 535 nm (green) in HEK293 cells (AID 720680)
# [2] = qHTS assay to test for compound auto fluorescence at 460 nm (blue) in HEK293 cell free culture (AID 720681); note: potency is the fitted concentration of half-maximal effect
# Outline: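 Test compounds were pinned into cell-free culture medium (DMEM with 10% FBS) and fluorescence was read directly at Ex/Em 405/460 nm. Signals were expressed as fluorescence equivalents of triamterene, with DMSO vehicle as control.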
# [3] = qHTS assay to test for compound auto fluorescence at 535 nm (green) in HEK293 cell free culture (AID 720682)
# Outline: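 Intrinsic compound fluorescence is measured in culture medium containing 10% FBS, with excitation at 485 nm and detection at 535 nm, referenced to fluorescein.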
# [4] = qHTS assay to test for compound auto fluorescence at 590 nm (red) in HEK293 cell free culture (AID 720683)
# Outline: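 Tox21 10K library compounds were pinned into cell-free DMEM with 10% FBS and fluorescence was read at excitation 540 nm. Activity is expressed as Rose Bengal sodium equivalency.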
# [5] = qHTS assay to test for compound auto fluorescence at 590 nm (red) in HepG2 cell free culture (AID 720684)
# Outline: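 Readout: intrinsic compound fluorescence at 590 nm emission after 540 nm excitation, scaled to Rose Bengal sodium. Matrix was cell-free MEM with 10% FBS; DMSO vehicle wells served as control.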
# [6] = qHTS assay to test for compound auto fluorescence at 460 nm (blue) in HepG2 cell free culture (AID 720685); note: potency is the fitted concentration of half-maximal effect
# Outline: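 Cell-free plates of MEM plus 10% FBS received 23 nL compound or DMSO vehicle; blue-channel (405/460 nm) intensity scored against triamterene as reference fluorophore.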
# [7] = qHTS assay to test for compound auto fluorescence at 535 nm (green) in HepG2 cell free culture (AID 720686)
# [8] = qHTS assay to test for compound auto fluorescence at 460 nm (blue) in HepG2 cells (AID 720687); note: potency is the fitted concentration of half-maximal effect
# Outline: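 Cells (2,000/well in MEM with 10% FBS) attached overnight at 37 C, then were exposed to compound or DMSO for 1 hr at 37 C, 5% CO2. Fluorescence read at Ex/Em 405/460 nm, expressed as triamterene-equivalent signal.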
# [9] = target: Glucocorticoid receptor (Homo sapiens) (UniProt P04150); experiment: qHTS assay to identify small molecule agonists of the glucocorticoid receptor (GR) signaling pathway (AID 720691; active = well fitted activation curve with a large enough effect in the signal ratio in the repeat runs, not every such curve was filed as active; inconclusive = weak or mixed curves, or effect the other way; inactive = no such curve, though single readings can be large or run the other way; the % refers to the signal ratio; note: potency is the fitted concentration of half-maximal effect)
# Outline: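 Measures GR pathway activation through a GRE-beta-lactamase reporter stably integrated in HeLa cells, with 18 h compound treatment at 37 C and fluorescence detection using a FRET substrate.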
# [10] = target: Glucocorticoid receptor (Homo sapiens) (UniProt P04150); experiment: qHTS assay to identify small molecule antagonists of the glucocorticoid receptor (GR) signaling pathway (AID 720692; active = well fitted inhibition curve with a large enough effect in the signal ratio in the repeat runs, not every such curve was filed as active; inconclusive = weak or mixed curves, or effect the other way; inactive = no such curve, though single readings can be large or run the other way; the % refers to the signal ratio; note: potency is the fitted concentration of half-maximal effect)
# Outline: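 Tox21 10K library screened in concentration-response for blockade of dexamethasone (5 nM final)-induced GRE-bla reporter activity in HeLa cells; 18 h treatment, fluorescence read.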
# Tags give direction and shape of the fitted curve or compound fluorescence and quenching.
# Sequence of Glucocorticoid receptor (Homo sapiens) (P04150 whole entry, looked up): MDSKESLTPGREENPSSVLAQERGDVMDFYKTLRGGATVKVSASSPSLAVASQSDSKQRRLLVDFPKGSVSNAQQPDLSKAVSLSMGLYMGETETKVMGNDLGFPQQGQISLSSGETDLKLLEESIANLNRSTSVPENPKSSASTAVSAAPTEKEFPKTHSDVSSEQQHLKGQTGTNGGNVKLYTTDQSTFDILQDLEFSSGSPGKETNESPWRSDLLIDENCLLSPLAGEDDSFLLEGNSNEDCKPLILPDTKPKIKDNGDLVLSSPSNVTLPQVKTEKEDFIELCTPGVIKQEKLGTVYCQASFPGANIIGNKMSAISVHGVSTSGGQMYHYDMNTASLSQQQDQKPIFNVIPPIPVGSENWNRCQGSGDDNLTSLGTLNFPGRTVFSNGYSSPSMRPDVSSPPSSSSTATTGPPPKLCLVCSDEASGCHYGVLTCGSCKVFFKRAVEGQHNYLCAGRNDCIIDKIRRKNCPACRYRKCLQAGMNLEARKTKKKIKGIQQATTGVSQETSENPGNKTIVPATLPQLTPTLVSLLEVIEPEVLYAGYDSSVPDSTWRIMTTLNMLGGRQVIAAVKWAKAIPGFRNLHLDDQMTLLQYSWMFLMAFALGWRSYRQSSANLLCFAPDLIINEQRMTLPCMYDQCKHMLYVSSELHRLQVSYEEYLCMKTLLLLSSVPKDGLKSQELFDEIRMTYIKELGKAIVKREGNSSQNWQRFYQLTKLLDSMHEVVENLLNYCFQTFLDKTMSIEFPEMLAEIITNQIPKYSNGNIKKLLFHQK
SMILES,outcome [1],Potency [2],outcome [3],outcome [4],outcome [5],Potency [6],outcome [7],Potency [8],Potency [9],Potency [10],"fluorescence, % of fluorescein [1]","fluorescence, % of fluorescent control [2]",activity change [3],"fluorescence, % of fluorescent control [4]","fluorescence, % of Rose Bengal [5]","fluorescence, % of fluorescent control [6]","fluorescence, % of fluorescein control [7]","fluorescence, % of fluorescent control [8]"
CC(=O)NNC(C)=O,inactive,inactive,inactive,inactive,inactive,inactive,inactive,inactive,inactive,inactive,,,,,,,,
COC(=O)c1sccc1S(N)(=O)=O,inactive,inactive,inactive,inactive,inactive,inactive,inactive,inactive,inactive,,,,,,,,,
CC12CC3CC(C)(C1)CC(N)(C3)C2,inactive,inactive,inactive,inactive,inactive,inactive,inactive,inactive,inactive,inactive,,,,,,,,
COC(=O)C1=C(C)NC(C)=C(C(=O)OC(C)(C)CN(C)CCC(c2ccccc2)c2ccccc2)C1c1cccc([N+](=O)[O-])c1 (stereo not given),inactive,inactive,inactive,inactive,inactive,inactive,inactive,inactive,inactive,6.74 µM (active),,,,,,,,
CC(C)(C)NCC(O)COc1cccc2c1C[C@H](O)[C@H](O)C2 (stereo not given in full),,,,,,,,,inactive,inactive,0.0671% [at 18.6 µM],0.0347% [at 18.6 µM],0.0167% [at 18.6 µM],0.19% [at 18.6 µM],-0.334% [at 18.6 µM],0.0077% [at 18.6 µM],-0.0012% [at 18.6 µM],0.0012% [at 18.6 µM]
O=C(Oc1ccccc1)c1ccc2ccccc2c1O,inactive,inactive,inactive,inactive,inactive,inactive,inactive,inactive,inactive,,,,,,,,,
C1CCCCC1,inactive,inactive,inactive,inactive,inactive,inactive,inactive,,inactive,inactive,,,,,,,,
CC(CCc1ccc(O)cc1)NCCc1ccc(O)c(O)c1 (stereo not given),inactive,inactive,inactive,inactive,inactive,inactive,inactive,inactive,inactive,inactive,,,,,,,,
COc1cc(C(C)=O)ccc1OCCCN1CCC(c2noc3cc(F)ccc23)CC1,inactive,inactive,inactive,inactive,inactive,inactive,inactive,,inactive,inactive,,,,,,,,
Cc1ccc(N(CCO)CCO)cc1,inactive,inactive,inactive,inactive,inactive,inactive,inactive,inactive,inactive,inactive,,,,,,,,
CCCc1nc2c(C)cc(-c3nc4ccccc4n3C)cc2n1Cc1ccc(-c2ccccc2C(=O)O)cc1,inactive,inactive,inactive,inactive,inactive,inactive,inactive,,inactive,,,,,,,,,
CC(=O)OCC(=O)[C@@]1(OC(C)=O)[C@@H](C)C[C@H]2[C@@H]3C[C@H](F)C4=CC(=O)C=C[C@]4(C)[C@@]3(F)[C@@H](O)C[C@@]21C,inactive,inactive,inactive,inactive,inactive,inactive,inactive,inactive,0.0379 µM [inconclusive] (active),,,,,,,,,
CCCCCCCC/C=C\CCCCCCCC(=O)OCCO,inactive,inactive,inactive,inactive,inactive,inactive,inactive,inactive,inactive,57.8 µM (active),,,,,,,,
CC1CCCC(=O)C1=O (stereo not given),inactive,inactive,inactive,inactive,inactive,inactive,inactive,,inactive,inactive,,,,,,,,
CC(C)(O)c1coc(S(=O)(=O)NC(=O)Nc2c3c(cc4c2CCC4)CCC3)c1,inactive,inactive,inactive,inactive,inactive,inactive,inactive,inactive,inactive,inactive,,,,,,,,
CCN(Cc1cccc(S(=O)(=O)O)c1)c1ccc(C(=C2C=CC(=[N+](CC)Cc3cccc(S(=O)(=O)O)c3)C=C2)c2ccc(O)cc2S(=O)(=O)[O-])cc1,inactive,inactive,inactive,inactive,inactive,inactive,inactive,inactive,inactive,inactive,,,,,,,,
CCOC(=O)c1c(N)sc2c1CCN(Cc1ccccc1)C2,inactive,15.8 µM (active),inactive,inactive,inactive,15.8 µM [fluorescent] (active),inactive,17.8 µM [fluorescent] (active),inactive,,,,,,,,,
CC(=O)N[C@@H](Cc1ccc(O)cc1)C(=O)O,inactive,inactive,inactive,inactive,inactive,inactive,inactive,inactive,inactive,inactive,,,,,,,,

SMILES,outcome [1],Potency [2],outcome [3],outcome [4],outcome [5],Potency [6],outcome [7],Potency [8],Potency [9],Potency [10],"fluorescence, % of fluorescein [1]","fluorescence, % of fluorescent control [2]",activity change [3],"fluorescence, % of fluorescent control [4]","fluorescence, % of Rose Bengal [5]","fluorescence, % of fluorescent control [6]","fluorescence, % of fluorescein control [7]","fluorescence, % of fluorescent control [8]"
C[C@H](CS)C(=O)N1CCC[C@H]1C(=O)O,inactive,inactive,inactive,inactive,inactive,inactive,inactive,inactive,inactive,inactive,,,,,,,,
O=c1[nH]c2cc(C(F)(F)F)c(N3CCOCC3)cc2n(CP(=O)(O)O)c1=O,inactive,inactive,inactive,inactive,inactive,inactive,inactive,inactive,inactive,inactive,,,,,,,,
COc1ccc(C2C(=O)c3ccccc3C2=O)cc1,inactive,inactive,inactive,inactive,inactive,inactive,inactive,inactive,inactive,inactive,,,,,,,,
O=C(NC(Cc1cc(=O)[nH]c2ccccc12)C(=O)O)c1ccc(Cl)cc1 (stereo not given),inactive,inactive,inactive,inactive,inactive,inactive,inactive,,inactive,,,,,,,,,
CN1C(CSCC(F)(F)F)Nc2cc(Cl)c(S(N)(=O)=O)cc2S1(=O)=O (stereo not given),inactive,inactive,inactive,inactive,inactive,inactive,inactive,inactive,inactive,inactive,,,,,,,,
O=NN(CCCl)C(=O)NCCCl,inactive,inactive,inactive,inactive,inactive,inactive,inactive,inactive,inactive,inactive,,,,,,,,
CO[C@@H]1[C@@H](OC)[C@H](C)[C@@](O)(CC(=O)O)O[C@H]1[C@H](C)[C@H]1O[C@@]2(CC[C@@](C)([C@H]3CC[C@@](C)([C@@H]4O[C@@H]([C@H]5O[C@](C)(O)[C@H](C)C[C@@H]5C)C[C@@H]4OC4C[C@H](OC)[C@@H](OC)[C@H](C)O4)O3)O2)C[C@H](O)[C@H]1C (stereo not given in full),inactive,inactive,inactive,inactive,inactive,inactive,inactive,,inactive,,,,,,,,,
COc1cc(NS(=O)(=O)c2ccc(N)cc2)nc(C)n1,inactive,inactive,inactive,inactive,inactive,inactive,inactive,,inactive,inactive,,,,,,,,
COc1ccc(N)c([N+](=O)[O-])c1,inactive,inactive,inactive,inactive,inactive,inactive,inactive,inactive,inactive,inactive,,,,,,,,
CC(C)c1ccc(C(=O)N=C(N)N)cc1S(C)(=O)=O,inactive,inactive,inactive,inactive,inactive,inactive,inactive,inactive,inactive,inactive,,,,,,,,
Cc1ccc(Cl)cc1N,inactive,inactive,inactive,inactive,inactive,inactive,inactive,inactive,inactive,inactive,,,,,,,,
CCCCCC,inactive,inactive,inactive,inactive,inactive,inactive,inactive,inactive,inactive,inactive,,,,,,,,
CC(C)Cc1ccc(CC(=O)O)cc1,inactive,inactive,inactive,inactive,inactive,,,inactive,inactive,inactive,,,,,,,,
CCN(CC)c1cccc(O)c1,inactive,inactive,inactive,,inactive,inactive,inactive,inactive,inactive,inactive,,,,,,,,
Cc1ccc(S(=O)(=O)NC(=O)NC2CCCCC2)cc1,inactive,inactive,inactive,,inactive,,,,inactive,inactive,,,,,,,,
O=C(O)c1cc(Cl)cc(Cl)c1O,inactive,inactive,inactive,,inactive,inactive,inactive,inactive,,,,,,,,,,
Nc1ccc(F)cc1,inactive,inactive,inactive,,inactive,inactive,inactive,inactive,inactive,inactive,,,,,,,,
